Results on seven compounds are retold here after PubChem BioAssay (NCATS).

Records with an inconclusive call do not appear. Active and inactive are the calls of the source. Unless noted, calls come from the whole dose curve; as a rule, active = well fitted curve in either direction with a large enough effect (not every such curve was filed as active); inconclusive = small, poorly fitted or top-dose-only effect, or another doubt; inactive = flat fitted curve, though single readings scatter. Where only a bound is given, the exact number is not on record here.

Test [1] addresses Lysosomal acid glucosylceramidase (Homo sapiens) (UniProt P04062). In words: Glucocerebrosidase-p2 (AID 348; in the data active = potency below about 10 µM; note: potency is the fitted concentration of half-maximal effect). Conditions: purified GBA, blue fluorogenic substrate, 40 min. An outline of the steps: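 Normal human glucocerebrosidase (0.2 nM) with blue fluorogenic substrate (80 uM final) in citrate/phosphate pH 5.9 with 10mM sodium taurocholate, 0.01% tween-20; 40 min RT, NaOH/glycine stop; fluorescence Ex 365/Em 440; AC50 from a titration from 0.6 nM upwards.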

Test [2] in a line: AP1 Signaling Pathway (AID 357).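 Note: ME-180 reporter cells stimulated with EGF at its EC50 level; % is set by controls: 0 for no effect and ±100 for the full control effect.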 Conditions: ME-180 AP-1-bla reporter, EGF-induced, beta-lactamase ratio, 5 h; at 7.69 µM (top of the series) unless noted. An outline of the steps:
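AP-1-bla ME-180 cells, Opti-MEM + 0.5% dialyzed FBS, plated overnight 37 °C. Cpd titration + EC50 EGF, 5 h 37 °C. CCF4 2.5 h RT; ex 405, em 460/530 ratio → %activity, AC50.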

Test [3] in a line: NFAT Signaling Pathway (AID 444).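 Note: carbachol stimulus at about its EC50 of 1 µM final; % is set by controls: 0 for no effect and ±100 for the full control effect.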 Conditions: Jurkat NFAT-bla M1, carbachol, beta-lactamase ratio, 5 h; at 7.69 µM (top of the series) unless noted. In short, it runs like this: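 Read-out: CCF4 FRET ratio (460 nm/530 nm) after 1 h RT dye loading, used for %activity and AC50 from titration series. Cells: Jurkat NFAT-β-lactamase/M1 line, treated with compound plus 1 uM carbachol for 5 h, 37 °C.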

Test [4] is described as follows: Stat Signaling Pathway (AID 446).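 Note: ME-180 cervical cancer cells given 40 pM IL-6 alongside compound; SIE-controlled beta-lactamase reporter measured as 460/530 nm FRET emission ratio; % is set by controls: 0 for no effect and ±100 for the full control effect.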 Particulars: ME-180 (cervical carcinoma) SIE beta-lactamase reporter, IL-6 stimulated, 5 h; at 7.69 µM (top of the series) unless noted. In short, it runs like this: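 FRET read-out (405 nm excitation, 460/530 nm emission) of a beta-lactamase reporter under a STAT-inducible element in ME-180 cervical carcinoma cells. Cells with compound receive 40 pM IL-6 for 5 h. Values are normalised to AC90 stimulation and AC90 JAK-inhibitor controls.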

Test [5] addresses Glucocorticoid receptor (Homo sapiens) (UniProt P04150). Nature of the test: GR-EFC Redistribution (AID 451; calls by dose curve; note: potency is the fitted concentration of half-maximal effect). Particulars: CHO-K1 GR-EFC translocation, beta-gal luminescence, 2 h. An outline of the steps:
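Translocation of GR-ED fusion to nuclear EA restores b-gal, read by luminescence after 1 h room-temperature detection. Engineered CHO-K1 biosensor cells, 1,000/well, exposed 2 h at 37 C to titrations up to 46 uM final.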

The target of test [6] is Mitogen-activated protein kinase 10 (Mus musculus) (UniProt Q61831). Nature of the test: JNK3 AlphaScreen Assay (AID 530).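 Note: kinase came from lysate of stimulated human HepG2 cells; signal reports phosphorylation of biotinylated GST-cJun 1-79 at Ser73 with 10 µM ATP; % is set by controls: 0 for no effect and ±100 for the full control effect.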 Conditions: JNK3 lysate, c-Jun phosphorylation; series mostly up to 57.1 µM. In short, it runs like this:
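Kinase buffer: 20 mM Tris-HCl pH 7.6, 10 mM MgCl2, 1 mM DTT, 0.1 mM Na3VO4, 0.01% Tween-20; ATP 10 uM. Substrate biotin-GST-cJun(1-79), enzyme from activated HepG2 lysates. Detection by Ser73 phospho-antibody AlphaScreen.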

Test [7] deals with 3',5'-cyclic-AMP phosphodiesterase 4B (Homo sapiens) (UniProt Q07343). In words: qHTS Assay for Inhibitors of PDE-IV (AID 607; active = well fitted activation curve with a large enough effect in the main read-out, with a control signal flat, not every such curve was filed as active; note: % of control where 0% means no effect). Particulars: HEK293 ACTOne CNG channel cells, membrane potential fluorescence; series mostly up to 22.9 µM. In short, it runs like this:
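Cell-based read-out of cAMP via a modified cyclic nucleotide-gated channel and membrane potential dye (535/590 nm) in HEK293 cells expressing PDE4 endogenously. Compounds tested up to 22.9 uM final; 100 uM RO 20-1724 reference.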

Test [8] addresses Cytochrome P450 2D6 (Homo sapiens) (UniProt P10635). Nature of the test: qHTS Assay for Inhibitors and Substrates of Cytochrome P450 2D6 (AID 891; active = well fitted curve in the direction sought with a large enough effect; an effect the other way counts as inactive or inconclusive; note: potency is the fitted concentration of half-maximal effect; nearly all actives have a fitted effect of over 60% in size). Particulars: recombinant CYP2D6, luciferin-ME EGE luminescence; series mostly up to 57.1 µM. In short, it runs like this:
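Luminescent read-out of luciferin formed by 5 nM human CYP2D6 demethylating 30 uM Luciferin-ME EGE (Km level) over 60 min at room temperature after NADPH regeneration addition. Data normalized to full inhibition by 1.43 uM quinidine.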
(qHTS replaces the single test concentration by a dilution series.)

A short description of test [9]: qHTS Assay for Lipid Storage Modulators (AID 1519; calls by dose curve). Particulars: Drosophila S3 cells, BODIPY lipid droplet/cell ratio, laser cytometry, cells loaded with oleic acid; for activity change, negative = inhibition: at 57.5 µM (top of the series). An outline of the steps:
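Cells seeded at 5,000 per well were treated with compounds over a concentration series and loaded with oleic acid (400 uM, as added). Lipid droplet fluorescence (488 nm excitation, 500-530 nm channel) was read by laser-scanning cytometry and normalized to 20 uM Triacsin C.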

Test [10] is described as follows: Primary qHTS for small molecule stabilizers of the endoplasmic reticulum resident proteome: Secreted ER Calcium Modulated Protein (SERCaMP) assay (AID 1508630; active = well fitted curve in the direction sought with a large enough effect; an effect the other way counts as inactive or inconclusive; note: % is set by controls: 0 for no effect and ±100 for the full control effect). Conditions: SH-SY5Y GLuc-SERCaMP (Gaussia luciferase released on ER calcium loss) secretion, thapsigargin, luminescence; series mostly up to 38.4 µM. An outline of the steps: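 The SH-SY5Y reporter protocol was run at 3 concentrations up to 38.3 uM (primary) or 11 concentrations (follow-up): 16 h compound, 100 nM thapsigargin for 4 h, then extracellular luciferase luminescence.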

Test [11] addresses Cytochrome P450 3A4 (Homo sapiens) (UniProt P08684). Nature of the test: qHTS Assay for Activators of Cytochrome P450 3A4 (AID 885; active = well fitted curve in the direction sought with a large enough effect; an effect the other way counts as inactive or inconclusive; note: nearly all actives have a fitted effect of over 65% in size; note: potency is the fitted concentration of half-maximal effect). Conditions: recombinant CYP3A4, Luciferin-PPXE luminescence, 60 min; series mostly up to 57.1 µM. An outline of the steps: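 Luminescent readout of luciferin formed from 25 uM Luciferin-PPXE (KM level) by 20 nM CYP3A4 in 200 mM KPO4, with 60 min NADPH-driven reaction at room temperature after 10 min compound exposure. Ketoconazole (57 uM) defined 100% inhibition.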

Test [12] shares this target. In words: qHTS Assay for Inhibitors and Substrates of Cytochrome P450 3A4 (AID 884; active = well fitted curve in the direction sought with a large enough effect; an effect the other way counts as inactive or inconclusive; note: % is set by controls: 0 for no effect and ±100 for the full control effect; nearly all actives have a fitted effect of over 50% in size). Particulars: recombinant CYP3A4, Luciferin-PPXE luminescence; series mostly up to 57.1 µM. In short, it runs like this:
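Luminescent readout of luciferin produced by CYP3A4 (20 nM) dealkylation of Luciferin-PPXE, 25 uM (its KM). NADPH-driven reaction ran 60 min at RT after 10 min compound preincubation; data scaled to 57 uM ketoconazole as 100% inhibition.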

Setting [13] is: measured here: cell count channel max response.
The mark [14] stands for this setting: measured here: lipid channel max response.

Sequence of 3',5'-cyclic-AMP phosphodiesterase 4B (Homo sapiens) (Q07343 whole entry, looked up): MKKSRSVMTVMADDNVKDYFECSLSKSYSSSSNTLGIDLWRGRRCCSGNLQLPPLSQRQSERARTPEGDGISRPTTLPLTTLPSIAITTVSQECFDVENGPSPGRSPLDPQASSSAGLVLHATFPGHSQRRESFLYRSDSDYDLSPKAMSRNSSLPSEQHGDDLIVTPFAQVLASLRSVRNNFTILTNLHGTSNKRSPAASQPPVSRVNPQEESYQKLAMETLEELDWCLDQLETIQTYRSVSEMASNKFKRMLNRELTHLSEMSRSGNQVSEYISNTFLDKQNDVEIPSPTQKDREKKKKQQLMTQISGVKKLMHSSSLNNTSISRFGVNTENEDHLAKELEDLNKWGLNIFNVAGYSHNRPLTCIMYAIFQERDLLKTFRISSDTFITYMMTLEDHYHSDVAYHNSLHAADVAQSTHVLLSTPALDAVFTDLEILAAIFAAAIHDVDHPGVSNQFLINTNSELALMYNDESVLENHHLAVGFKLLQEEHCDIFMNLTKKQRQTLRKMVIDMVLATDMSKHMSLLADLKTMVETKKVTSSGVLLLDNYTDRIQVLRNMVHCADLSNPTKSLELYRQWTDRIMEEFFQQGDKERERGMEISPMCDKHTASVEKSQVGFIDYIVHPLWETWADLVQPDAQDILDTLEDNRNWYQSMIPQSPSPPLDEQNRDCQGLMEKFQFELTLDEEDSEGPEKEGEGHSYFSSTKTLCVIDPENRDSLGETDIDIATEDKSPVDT
Sequence of Cytochrome P450 3A4 (Homo sapiens) (P08684 whole entry, looked up): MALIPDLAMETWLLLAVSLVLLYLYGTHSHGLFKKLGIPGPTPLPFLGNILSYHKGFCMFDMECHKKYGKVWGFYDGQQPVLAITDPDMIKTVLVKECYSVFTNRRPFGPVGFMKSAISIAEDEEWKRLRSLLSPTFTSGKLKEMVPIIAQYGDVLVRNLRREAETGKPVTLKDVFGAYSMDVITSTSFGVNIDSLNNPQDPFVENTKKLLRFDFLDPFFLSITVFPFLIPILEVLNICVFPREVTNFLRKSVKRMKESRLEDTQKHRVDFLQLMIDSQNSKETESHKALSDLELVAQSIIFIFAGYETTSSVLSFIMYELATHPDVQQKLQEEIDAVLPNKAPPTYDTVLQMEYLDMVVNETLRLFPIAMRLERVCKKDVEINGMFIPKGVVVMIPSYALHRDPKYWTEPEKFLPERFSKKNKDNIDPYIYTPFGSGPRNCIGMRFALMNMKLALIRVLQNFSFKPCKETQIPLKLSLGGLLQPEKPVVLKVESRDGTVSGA
Sequence of Glucocorticoid receptor (Homo sapiens) (P04150 whole entry, looked up, the tested form may be a part): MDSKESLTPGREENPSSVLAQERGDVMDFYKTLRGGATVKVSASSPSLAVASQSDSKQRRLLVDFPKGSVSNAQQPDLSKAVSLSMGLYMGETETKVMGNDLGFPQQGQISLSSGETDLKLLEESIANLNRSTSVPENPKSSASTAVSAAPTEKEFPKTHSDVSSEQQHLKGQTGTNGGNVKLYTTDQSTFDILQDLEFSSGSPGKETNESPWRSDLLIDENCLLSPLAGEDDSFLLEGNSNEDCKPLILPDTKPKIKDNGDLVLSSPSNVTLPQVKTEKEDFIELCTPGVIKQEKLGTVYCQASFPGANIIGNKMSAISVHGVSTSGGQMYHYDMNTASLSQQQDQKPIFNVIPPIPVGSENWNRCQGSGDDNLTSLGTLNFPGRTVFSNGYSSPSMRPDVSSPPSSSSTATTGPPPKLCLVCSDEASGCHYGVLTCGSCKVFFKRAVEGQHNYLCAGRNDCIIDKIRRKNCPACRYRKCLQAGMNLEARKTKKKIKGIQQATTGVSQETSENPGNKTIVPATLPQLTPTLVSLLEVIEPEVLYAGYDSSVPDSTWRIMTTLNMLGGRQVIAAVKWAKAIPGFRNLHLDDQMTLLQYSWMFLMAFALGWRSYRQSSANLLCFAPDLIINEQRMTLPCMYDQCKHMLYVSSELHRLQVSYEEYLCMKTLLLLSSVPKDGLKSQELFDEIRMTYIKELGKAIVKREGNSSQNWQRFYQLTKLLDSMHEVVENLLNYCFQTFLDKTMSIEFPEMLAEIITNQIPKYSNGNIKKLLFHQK
Sequence of Lysosomal acid glucosylceramidase (Homo sapiens) (P04062 whole entry, looked up): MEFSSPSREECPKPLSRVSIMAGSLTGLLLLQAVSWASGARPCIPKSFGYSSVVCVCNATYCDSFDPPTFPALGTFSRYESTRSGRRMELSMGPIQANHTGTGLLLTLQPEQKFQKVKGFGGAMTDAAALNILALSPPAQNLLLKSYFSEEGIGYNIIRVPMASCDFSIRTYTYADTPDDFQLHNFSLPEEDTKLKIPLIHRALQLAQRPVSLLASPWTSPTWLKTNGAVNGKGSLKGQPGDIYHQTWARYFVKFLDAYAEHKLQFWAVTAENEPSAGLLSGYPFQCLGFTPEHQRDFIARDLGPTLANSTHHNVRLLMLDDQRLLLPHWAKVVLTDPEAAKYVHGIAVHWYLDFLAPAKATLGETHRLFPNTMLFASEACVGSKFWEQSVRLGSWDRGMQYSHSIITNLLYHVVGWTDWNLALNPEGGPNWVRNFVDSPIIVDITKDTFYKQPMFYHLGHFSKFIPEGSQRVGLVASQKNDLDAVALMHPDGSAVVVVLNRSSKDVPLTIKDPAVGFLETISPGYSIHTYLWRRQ
Sequence of Cytochrome P450 2D6 (Homo sapiens) (P10635 whole entry, looked up): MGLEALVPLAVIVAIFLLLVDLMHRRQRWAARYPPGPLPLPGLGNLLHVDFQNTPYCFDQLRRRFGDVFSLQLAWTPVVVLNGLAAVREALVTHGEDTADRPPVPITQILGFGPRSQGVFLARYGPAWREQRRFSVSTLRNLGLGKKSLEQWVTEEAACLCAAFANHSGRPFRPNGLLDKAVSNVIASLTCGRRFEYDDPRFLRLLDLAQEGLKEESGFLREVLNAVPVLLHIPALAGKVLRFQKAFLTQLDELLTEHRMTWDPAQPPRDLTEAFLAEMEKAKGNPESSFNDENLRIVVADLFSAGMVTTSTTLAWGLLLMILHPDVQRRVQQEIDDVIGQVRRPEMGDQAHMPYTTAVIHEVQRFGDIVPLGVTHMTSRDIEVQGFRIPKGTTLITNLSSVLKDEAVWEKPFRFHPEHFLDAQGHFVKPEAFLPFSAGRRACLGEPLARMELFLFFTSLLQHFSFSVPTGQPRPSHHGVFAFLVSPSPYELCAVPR

With `CC(C)NC(=O)N1CC2(CCN(C(=O)c3cc(C(F)(F)F)cc(C(F)(F)F)c3)CC2)C1`, the values for the Potency in [1], in test [5] and in test [8] were > 11.4 µM (inactive), > 46 µM (inactive) and 0.251 µM (active), respectively. The activity change, negative = inhibition in [2] was -16.3% (inactive); in [3], 6.43% (inactive); in test [9], 0.828% (inactive). The activity, negative = inhibition in test [4] is -11.9% (inactive). Moreover, the Potency result in test [6] and in [7] was “inactive” in each case. The max response in test [9] (setting [13]) is 11%; in [9] (setting [14]), 13.7%. Besides, in test [10], the outcome was inactive.

For the compound `Cc1noc(C)c1C(=O)N1CCC2(CCCN(C(=O)Nc3cccc(C#N)c3)C2)CC1`, the Potency in test [1] is > 11.4 µM (inactive); in test [5] it was > 46 µM (inactive). The results for the activity change, negative = inhibition in test [2], in [3] and in test [9] were -3.54% (inactive), -25.9% (inactive) and 9.42% (inactive), respectively. Also, the activity, negative = inhibition in test [4] was -0.0853% (inactive). In addition, the Potency entry in test [6] and in test [7] was “inactive” throughout. For the same compound, the max response in test [9] (setting [13]) came to 12.8%; in test [9] (setting [14]), 23.7%. The outcome in test [10] was inactive.

Consider `CC(C)CN1CC2(CCN(C(=O)c3cnccn3)CC2)C1`, for which the Potency is > 11.4 µM (inactive) in test [1] and > 46 µM (inactive) in test [5]. In addition, the activity change, negative = inhibition was -4.93% (inactive) in [2], -25.4% (inactive) in test [3] and 3.58% (inactive) in test [9]. In addition, the activity, negative = inhibition in [4] was -6.85% (inactive). The Potency entry in test [6] and in [7] was “inactive” throughout. Besides, the max response amounted to 13.2% in test [9] (setting [13]) and 20.3% in [9] (setting [14]). Moreover, the outcome in test [10] was inactive.

`Cn1cccc1C(=O)N1CCC2(CC1)CN(C(=O)Nc1cccc(F)c1)C2`: the Potency in test [1] is > 11.4 µM (inactive); in [5], > 46 µM (inactive). Also, the activity change, negative = inhibition in test [2] is 5.05% (inactive); in [3], 6.99% (inactive); in test [9], 2.3% (inactive). Moreover, the activity, negative = inhibition in test [4] is -4.36% (inactive). Besides, the Potency entry in test [6] and in [7] was “inactive” each time. Further, the max response in test [9] (setting [13]) is -3.47%; in test [9] (setting [14]) it was 0.81%. The outcome in [10] was inactive.

In the case of `O=C(Nc1ccccc1)N1CC[C@@]2(CCCN(C(=O)c3cccc(F)c3)C2)C1`, the Potency was > 11.4 µM (inactive) in [1] and > 46 µM (inactive) in test [5]. For the same compound, the activity change, negative = inhibition is -10.5% (inactive) in test [2], -6.63% (inactive) in [3] and 5.88% (inactive) in test [9]. Also, the activity, negative = inhibition in test [4] is 4.89% (inactive). Further, the Potency entry in test [6], in test [7] and in test [11] was “inactive” throughout. Moreover, the max response in test [9] (setting [13]) was 19.2%; in [9] (setting [14]) it was 27.2%. Further, the result in test [10] was inactive.

With `N#Cc1cccc(NC(=O)N2CC3(CCN(C(=O)c4cccc(F)c4)CC3)C2)c1`, the Potency was > 11.4 µM (inactive) in [1], > 46 µM (inactive) in test [5] and 10 µM (active) in [11]. The values for the activity change, negative = inhibition in test [2], in test [3] and in test [9] were -1.48% (inactive), 8.8% (inactive) and 4.13% (inactive), respectively. Also, in [4], the activity, negative = inhibition was -8.78% (inactive). For the same compound, the Potency result in [6], in [7] and in test [12] was “inactive” in each case. Also, the max response turned out to be 17% in test [9] (setting [13]) and 25.1% in test [9] (setting [14]). Moreover, in [10], the outcome was inactive.

As for `COCC(=O)N1CCC2(CCCN(c3ccccc3)C2)CC1`, the Potency was > 11.4 µM (inactive) in test [1] and > 46 µM (inactive) in test [5]. Moreover, the results for the activity change, negative = inhibition in test [2], in test [3] and in test [9] were 4.54% (inactive), -7.94% (inactive) and 0.354% (inactive), respectively. In test [4], the activity, negative = inhibition was -0.962% (inactive). Besides, the Potency result in test [6], in [7] and in test [11] was “inactive” each time. Moreover, the max response in test [9] (setting [13]) was found to be 4.96%; in test [9] (setting [14]), 6.05%. Further, the result in test [10] was inactive.
